In the library only some 2.5% were active in any assay of this set; here they are far more common.
Luciferase inh = firefly luciferase inhibition | purified firefly luciferase, luminescence, 8 min | AID 411 | Potency, µM (highest dose often 57.1 µM), without a hit: top-dose activity change, negative = inhibition, actives largely listed as inhibitors | 2.2% of 72,000 active | P08659; further: nearly all actives have a fitted effect of over 40% in size
Target sequence (P08659 whole entry, looked up): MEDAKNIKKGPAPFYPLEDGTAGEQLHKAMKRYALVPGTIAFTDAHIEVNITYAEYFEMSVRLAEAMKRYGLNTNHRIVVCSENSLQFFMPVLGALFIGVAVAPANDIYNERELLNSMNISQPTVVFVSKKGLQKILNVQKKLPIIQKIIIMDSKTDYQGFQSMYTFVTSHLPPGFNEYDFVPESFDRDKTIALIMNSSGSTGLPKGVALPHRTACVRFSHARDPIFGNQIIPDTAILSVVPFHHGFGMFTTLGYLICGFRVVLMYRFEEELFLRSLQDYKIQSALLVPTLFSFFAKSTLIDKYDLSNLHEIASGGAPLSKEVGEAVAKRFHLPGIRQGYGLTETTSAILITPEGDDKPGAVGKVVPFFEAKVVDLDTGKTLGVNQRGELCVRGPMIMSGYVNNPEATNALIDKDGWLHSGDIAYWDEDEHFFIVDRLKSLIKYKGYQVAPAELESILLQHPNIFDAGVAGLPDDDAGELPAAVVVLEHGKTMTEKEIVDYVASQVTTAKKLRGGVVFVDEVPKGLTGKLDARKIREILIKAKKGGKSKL
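Luminescence read-out after 8 min at room temperature; enzyme reaction used luciferin plus 10 uM ATP (linear range) in imidazole buffer pH 7.2 with KCl, MgCl2, Tween 20 and BSA. Each sample was run as a titration.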
p53ts 39C tox = cytotoxicity in p53ts cells at nonpermissive temperature | Potency, µM (top dose mostly 46.1 µM), without a hit: top-dose activity change, negative = cell killing, hits mostly cytotoxic | H1299-p53A138V viability at 39C, ATP luminescence, 24 h | 1.5% of 130,000 active; further: nearly all actives have a fitted effect of over 55% in size
p53ts 32C kill = kills p53ts cells at the permissive temperature; H1299-p53A138V at 32C, ATP luminescence viability, 24 h; Potency, µM (series often up to 46.1 µM), for the others: top-dose activity change, negative = cytotoxicity, hits mostly cytotoxic; 0.93% of 130,000 active; AID 924;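 further: 0% = DMSO and -100% = full killing by reference compound; nearly all actives have a fitted effect of over 55% in size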
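Viability by ATPlite luminescence after 24 h compound treatment (up to 46 uM) at the permissive 32C. Cells are H1299 carrying p53 A138V. Scale runs from DMSO basal to 100 uM tamoxifen as full kill; AC50 from Hill fits.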
An asterisk follows results filed as active; ? = inconclusive; . = no result shown; ! = not confirmed by another sample; [ ] = another dose, or the depositor's remark. The call rests on the fitted dose curve; in most records, active means well fitted curve in the direction sought with a large enough effect; inconclusive means small, poorly fitted or top-dose-only effect, or another doubt; inactive means no such curve, though single readings can be large; an effect the other way counts as inactive or inconclusive. Unless noted, on the % scale 0 is the no-effect control and ±100 the full control effect; potency means the concentration at half of the fitted maximal effect.

SMILES	Luciferase inh	p53ts 39C tox	p53ts 32C kill
CC(=O)n1c2ccccc2c2c(C#N)c(N3CCCCC3)sc21	-0.8%	8.6%	5.8%
O=C(O)C[C@@H]1CCCc2ccccc2[C@H]1O	4.0%	11.6%	-3.3%
CCC(=O)Nc1ccc2oc(-c3ccccc3Br)nc2c1	?	-30.0%	?
Cc1ccc(C(=O)Nc2nc3c(s2)CCCC3)o1	-0.2%	12.3%	7.9%
CCc1ccc(CNC(=O)C2CCN(c3nn4cc(-c5ccc(OC)cc5)nc4s3)CC2)cc1	.	.	-8.8%
Cn1c(C(=O)Nc2ccc3c(c2)OCCO3)cc2sccc21	3.16µM*	12.6µM*	12.6µM*
O=C(Nc1ccc(-c2nc3cccnc3s2)cc1)c1ccco1	3.16µM*	?	?
COc1ccc(-c2cn3c(n2)sc2cc(C(=O)Nc4ccc(C)cc4C)ccc23)cc1	.	-5.2%	2.7%
Cc1ccccc1CS(=O)(=O)CCC(=O)NCCCN1CCN(c2ccccc2F)CC1	1.9%	-13.4%	-5.0%
COc1ccc2nc(C(C)O)[nH]c2c1 (stereo not drawn)	.	-1.3%	-5.3%
COc1cc(N)c(Cl)cc1C(=O)CCC1CCN(CCNS(C)(=O)=O)CC1	-3.8%	-6.7%	-0.5%
COc1ccc(CNC(=O)c2nc(SCc3ccc(C)cc3)ncc2Cl)cc1	.	-22.6%	-6.0%
CCc1ccccc1NC(=O)c1cc(-c2ccc(Cl)s2)nc2ccccc12	.	10µM*	?
O=C(NCc1ccc2c(c1)OCO2)c1ccc(NC(=O)C2CCCO2)cc1 (stereo not drawn)	-3.2%	-3.2%	3.2%
NC(=O)c1c(NC(=O)c2cccs2)sc2c1CCCCCC2	7.94µM*	?	?
CC(C)OCc1cc(CN2CCN(c3ccccc3)CC2)c(O)c2ncccc12	.	-20.0%	-11.5%
C/C(CCN1CCc2nc(-c3ccccc3)c(-c3ccccc3)cc2C1)=N\O[C@@H](C)CN1CCCCc2nc(C)c(C)cc21	0.7%[11.4 µM]	-4.8%[9.22 µM]	22.8%[9.22 µM]
Cc1ccc(C(=O)/C=C/Nc2cccc(O)c2)cc1	2.51µM*	.	.
CN(C)C(=O)c1ccc(-c2nc(NCc3cccnc3)c3ccccc3n2)cc1	-1.3%[2.29 µM]	-26.5%	-28.6%
FC(F)(F)c1cc(CO[C@H]2CCCN[C@H]2c2ccccc2)cc(C(F)(F)F)c1	-2.3%	12.6µM*	?
O=C1[C@@H]2[C@H]3[C@H](O)[C@H](O)C/C(=N/OCc4ccccc4)[C@@H]3CC[C@H]2C(=O)N1c1ccc(F)cc1F	-1.1%[11.4 µM]	9.6%[9.22 µM]	-0.8%[9.22 µM]
NC(N)=NC(N)=Nc1ccccc1 (tested in a mixture with another compound)	0.5%[11.4 µM]	11.6%[9.22 µM]	-2.3%[9.22 µM]
N/N=C1/CC(=O)NC(=O)N1	2.7%[11.4 µM]	6.7%[9.22 µM]	8.1%[9.22 µM]
CCOc1ccc(-c2cc(C(=O)NCCc3ccc(C)cc3)c3ccccc3n2)cc1	.	15.8µM*	-20.0%
O=C(Nc1sc2c(c1C(=O)O)CCC2)c1cccs1	-2.6%	-30.0%	-24.0%
SMILES	Luciferase inh	p53ts 39C tox	p53ts 32C kill
Cc1cc(C)cc(Nc2cc(C(=O)NCCCN(C)C3CCCCC3)c3ccccc3n2)c1	.	7.94µM*	?
CO[C@@H]1COC(=O)C/C=C\[C@H](C)COC(=O)[C@H](C)NC(=O)C/C=C\[C@H]1C	0.6%[11.4 µM]	5.7%[9.22 µM]	4.8%[9.22 µM]
CN(C)CCCCNC(=O)c1ccc(-n2c(=O)c(=O)[nH]c3ccccc32)cc1	.	-6.9%	-10.4%
Cn1nnnc1SCc1csc(Nc2ccccc2)n1	-4.3%	-5.3%	0.7%
COc1ccc(/C=C/c2nc(C#N)c(N3CCC(C)CC3)o2)cc1OC	.	-14.5%	1.1%
Cc1cc(N2CCN(C)CC2)nc2ccc(NC(=O)c3ccccc3F)cc12	.	?	-16.8%
Cc1ccc2nc(-c3sc4nc(C)cc(C)c4c3N)[nH]c2c1	.	-24.2%	?
Cc1cc2nn(-c3ccccc3)nc2cc1NC(=O)c1cccc2c(Cl)cccc12	.	10.5%	-11.1%
CNC(=O)c1cc2c(cn1)[nH]c1ccccc12	25.1µM*!	?	?
c1ccc2cc(OCc3nc4ccccc4[nH]3)ccc2c1	.	12.6µM*	10µM*
C[C@@]12CC[C@@H]3[C@H](CCC4=CC(=O)CC[C@]43C)[C@@H]1CC[C@@H]2C(=O)Cn1cnc2c(=S)nc[nH]c21	-1.3%[11.4 µM]	6.9%[9.22 µM]	2.9%[9.22 µM]
O=C(Nc1ccc(-c2cn3ccsc3n2)cc1)C1CCCC1	2.51µM*	2.51µM*	5.01µM*
CCOc1ccccc1C(=O)Nc1cccc(-c2nc3ccccc3s2)c1	.	-3.8%	-6.7%
CC1(C)CC(=O)c2sc(NC(=O)CN3CCCCC3)nc2C1	2.4%	7.6%	5.8%
Cc1cc(C(=O)Nc2ccccn2)cs1	12.6µM*	?	?
NC(=O)[C@@H]1CCCNC1	0.5%[11.4 µM]	0.5%[9.22 µM]	-4.7%[9.22 µM]
